The text below walks through data of PubChem BioAssay (Tox21).

The structures appear in SMILES notation. Where “and” joins values, the source holds several entries; their conditions need not be identical. Identical values can stand only once. Inconclusive results are not listed. Calls of active or inactive are those of the source. Unless noted, the call rests on the fitted dose curve; in most records, active means well fitted curve in the direction sought with a large enough effect in the repeat runs; inconclusive means weak or mixed curves; inactive means no such curve, though single readings can be large; an effect the other way counts as inactive or inconclusive.

Assay [1] in a line: qHTS assay to identify aromatase inhibitors - cell viability counter screen (AID 743084).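 Further: cells stimulated with testosterone during compound exposure; nearly all actives have a fitted effect of over 55% in size.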 Further: potency means the concentration at half of the fitted maximal effect.
Assay [2] addresses Aryl hydrocarbon receptor (Homo sapiens) (UniProt P35869). Put plainly: qHTS assay to identify small molecule that activate the aryl hydrocarbon receptor (AhR) signaling pathway (AID 743085).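 Further: HG2L7.5c1 human HepG2 liver cells with stably integrated DRE-driven firefly reporter; series mostly up to about 70 µM; nearly all actives have a fitted effect of over 15% in size.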 The procedure, abridged: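 A multiplexed format paired cell viability (CellTiter-Fluor fluorescence) with AhR-dependent luciferase output (ONE-Glo luminescence) in the same wells of HepG2 DRE-luc cells after 24 h compound exposure at 37C.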

A short description of assay [3]: qHTS assay to identify small molecule that activate the aryl hydrocarbon receptor (AhR) signaling pathway - cell viability counter screen (AID 743086).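 Further: HepG2 liver cells carrying the AhR DRE luciferase reporter; series mostly up to about 70 µM; nearly all actives have a fitted effect of over 45% in size.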 The procedure, abridged: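 HepG2-AhR-luc (HG2L7.5c1) cells, 4000/well, were preincubated 5 h at 37C, exposed to compound in qHTS format for 24 hr at 37C, then given CellTiter-Fluor for 30 min; viability was read as fluorescence in the reporter wells.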

Assay [4] addresses Peroxisome proliferator-activated receptor gamma (Homo sapiens) (UniProt P37231). Put plainly: qHTS assay to identify small molecule agonists of the peroxisome proliferator-activated receptor gamma (PPARg) signaling pathway (AID 743094; active means well fitted activation curve with a large enough effect in the signal ratio in the repeat runs, not every such curve was filed as active; the % refers to the signal ratio; further: potency means the concentration at half of the fitted maximal effect). The procedure, abridged:
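Beta-lactamase FRET fluorescence was the read-out after a 1 h room-temperature substrate step, following 17 h compound treatment at 37C of HEK293H cells expressing a UAS-driven bla reporter responsive to PPARg.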

Assay [5] is described as follows: qHTS assay to identify small molecule antagonists of the peroxisome proliferator-activated receptor gamma (PPARg) signaling pathway - cell viability counter screen (AID 743194). Further: nearly all actives have a fitted effect of over 55% in size. Further: potency means the concentration at half of the fitted maximal effect. Conditions: Potency: co-treated with 50 nM rosiglitazone unless noted. Summed up: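 PPARg-UAS-bla HEK293H cells were plated, rested 5 h at 37 C, then treated with compounds plus rosiglitazone (50 nM final) for 17 h at 37 C; viability was then read by CellTiter-Glo luminescence after 30 min at room temperature.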

The nature of assay [6]: qHTS assay for small molecule agonists of the antioxidant response element (ARE) signaling pathway - cell viability counter screen (AID 743203; calls by dose curve; further: nearly all actives have a fitted effect of over 55% in size; further: potency means the concentration at half of the fitted maximal effect). Summed up: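 HepG2 cells carrying ARE-driven beta-lactamase; 2,000 cells/well; 5 hrs plating; compound pinned from DMSO; 16 hrs 37C/5% CO2; CellTiter-Glo added; 30 min RT; luminescence.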
Assay [7] in a line: qHTS assay for small molecule activators of the heat shock response signaling pathway - cell viability counter screen (AID 743209). Further: nearly all actives have a fitted effect of over 50% in size. Further: potency means the concentration at half of the fitted maximal effect. Summed up: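 Luminescence from CellTiter-Glo, added after the beta-lactamase FRET read, gave the viability signal. Cells were HSE-bla HeLa treated with DMSO-dissolved compounds for 5 h at 37 C following overnight plating.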
Assay [8] can be described thus: qHTS assay to identify small molecule agonists of the peroxisome proliferator-activated receptor delta (PPARd) signaling pathway - cell viability counter screen (AID 743211). Further: nearly all actives have a fitted effect of over 55% in size. Further: potency means the concentration at half of the fitted maximal effect. The procedure, abridged:
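Tox21 library compounds, delivered in DMSO, were incubated 17 h with PPARd-bla HEK293H cells; cytotoxicity was taken from CellTiter-Glo luminescence read 30 min after reagent addition.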

A short description of assay [9]: qHTS assay to identify small molecule antagonists of the peroxisome proliferator-activated receptor delta (PPARd) signaling pathway - cell viability counter screen (AID 743213). Further: nearly all actives have a fitted effect of over 50% in size. Further: potency means the concentration at half of the fitted maximal effect. Summed up:
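Cytotoxicity counter screen: CellTiter-Glo luminescence read 30 min after addition, in the same wells as the reporter assay. There, PPARd UAS-bla HEK293H cells (3000/well) were treated 17 h at 37 C with compound and 300 nM L165041.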

A short description of assay [10]: qHTS assay to identify small molecule agonists of the farnesoid-X-receptor (FXR) signaling pathway - cell viability counter screen (AID 743218). Further: nearly all actives have a fitted effect of over 45% in size. Further: potency means the concentration at half of the fitted maximal effect. Summed up:
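HEK 293T FXR-bla cells; 5 h pre-incubation, 16 h compound exposure at 37 C; LiveBLAzer substrate 2 h RT, then CellTiter-Glo 30 min RT, luminescence.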

The target in assay [11] is Vitamin D3 receptor (Homo sapiens) (UniProt P11473). Kind of assay: qHTS assay to identify small molecule agonists of the vitamin D receptor (VDR) signaling pathway (AID 743222; calls by dose curve). Summed up: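 VDR-bla cells, 2,000/well; 4 h preincubation 37C; cpd (DMSO) 16 h; LiveBLAzer B/G substrate 2 h RT; fluorescence intensity read.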
The target in assay [12] is Peroxisome proliferator-activated receptor gamma (Homo sapiens) (UniProt P37231). Kind of assay: qHTS assay to identify small molecule antagonists of the peroxisome proliferator-activated receptor gamma (PPARg) signaling pathway (AID 743191; calls by dose curve; further: series mostly up to about 63 µM; nearly all actives have a fitted effect of over 30% in size). The procedure, abridged: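 GeneBLAzer PPARg UAS-bla HEK293H cells carrying a UAS-driven beta-lactamase reporter were plated at 3000 cells/well, preincubated 5 h at 37C, then given compound for 17 h at 37C; LiveBLAzer B/G FRET substrate was read after 1 h at room temperature.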

A short description of assay [13]: qHTS assay for small molecule agonists of the antioxidant response element (ARE) signaling pathway (AID 743202; active means well fitted activation curve with a large enough effect in the signal ratio in the repeat runs, not every such curve was filed as active; the % refers to the signal ratio; further: potency means the concentration at half of the fitted maximal effect). Summed up:
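Compounds delivered in DMSO to ARE-bla HepG2 cells (2,000 cells/well, pre-incubated 5 h) and left 16 h at 37 C. LiveBLAzer B/G FRET substrate then added for 2 h at RT before fluorescence reading.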

Assay [14] can be described thus: qHTS assay for small molecule activators of the heat shock response signaling pathway (AID 743210; active means well fitted activation curve with a large enough effect in the signal ratio in the repeat runs, with a control signal flat, not every such curve was filed as active; the % refers to the signal ratio;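 further: HeLa cells with beta-lactamase reporter driven by heat shock elements; series mostly up to about 63 µM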). Summed up:
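Reporter gene assay: HeLa cells stably bearing an HSE-bla construct, compound treatment 5 h at 37 C, LiveBLAzer substrate 2.5 h at RT, fluorescence intensity.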

Assay [15] deals with Peroxisome proliferator-activated receptor delta (Homo sapiens) (UniProt Q03181). Put plainly: qHTS assay to identify small molecule agonists of the peroxisome proliferator-activated receptor delta (PPARd) signaling pathway (AID 743212; calls by dose curve). Summed up:
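A PPARd-bla HEK293H line with beta-lactamase under an Upstream Activator Sequence is treated with compounds at 37 C. Substrate loading for 2 h at room temperature precedes the fluorescence measurement.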

Assay [16] in a line: qHTS assay to identify small molecule antagonists of the farnesoid-X-receptor (FXR) signaling pathway - cell viability counter screen (AID 743221; active means well fitted cell-killing curve with a large enough effect in the repeat runs, not every such curve was filed as active; further: nearly all actives have a fitted effect of over 50% in size). The procedure, abridged:
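Cytotoxicity is taken from ATP luminescence (CellTiter-Glo, 30 min, room temperature) in FXR-bla HEK 293T cells previously incubated 16 h at 37 C with compound and chenodeoxycholic acid at 50 uM final.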

Assay [17] concerns the target Peroxisome proliferator-activated receptor delta (Homo sapiens) (UniProt Q03181). Put plainly: qHTS assay to identify small molecule antagonists of the peroxisome proliferator-activated receptor delta (PPARd) signaling pathway (AID 743215; active means well fitted inhibition curve with a large enough effect in the signal ratio in the repeat runs, not every such curve was filed as active; the % refers to the signal ratio;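 further: cells stimulated with agonist L165041 at 300 nM final during compound exposure; series mostly up to about 62 µM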). Summed up: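 Read-out is beta-lactamase FRET fluorescence, measured 2 h after substrate addition at room temperature. Beforehand, UAS-bla HEK293H cells carrying the PPARd reporter were exposed to compounds with L165041 at 300 nM final for 17 h at 37 C.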

Assay [18] has as its target Bile acid receptor (Homo sapiens) (UniProt Q96RI1). Kind of assay: qHTS assay to identify small molecule antagonists of the farnesoid-X-receptor (FXR) signaling pathway (AID 743217; active means well fitted inhibition curve with a large enough effect in the signal ratio in the repeat runs, not every such curve was filed as active; the % refers to the signal ratio). Summed up: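 HEK 293T FXR-UAS-bla, 5000 cells/well; compound + CDCA 50 uM final; 16 h, 37 °C; B/G FRET substrate 2 h RT; fluorescence.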
Assay [19] addresses Vitamin D3 receptor (Homo sapiens) (UniProt P11473). Put plainly: qHTS assay to identify small molecule antagonists of the vitamin D receptor (VDR) signaling pathway (AID 743223; active means well fitted inhibition curve with a large enough effect in the signal ratio in the repeat runs, not every such curve was filed as active; the % refers to the signal ratio). The procedure, abridged: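 Quantitative HTS in VDR-bla reporter cells stimulated with 1alpha,25-dihydroxyvitamin D3, 3 nM final. Compound exposure 16 h, 37C, 5% CO2. Read-out: beta-lactamase FRET substrate fluorescence, 2 h RT.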

The target in assay [20] is Bile acid receptor (Homo sapiens) (UniProt Q96RI1). Put plainly: qHTS assay to identify small molecule agonists of the farnesoid-X-receptor (FXR) signaling pathway (AID 743220; active means well fitted activation curve with a large enough effect in the signal ratio in the repeat runs, not every such curve was filed as active; the % refers to the signal ratio). Summed up: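 Beta-lactamase reporter under UAS control in GeneBLAzer FXR HEK 293T cells (5000/well) measured with LiveBLAzer FRET substrate after 2 h at room temperature. Compound exposure lasted 16 h at 37C.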
Chain of Bile acid receptor (Homo sapiens) (Q96RI1 whole entry, looked up): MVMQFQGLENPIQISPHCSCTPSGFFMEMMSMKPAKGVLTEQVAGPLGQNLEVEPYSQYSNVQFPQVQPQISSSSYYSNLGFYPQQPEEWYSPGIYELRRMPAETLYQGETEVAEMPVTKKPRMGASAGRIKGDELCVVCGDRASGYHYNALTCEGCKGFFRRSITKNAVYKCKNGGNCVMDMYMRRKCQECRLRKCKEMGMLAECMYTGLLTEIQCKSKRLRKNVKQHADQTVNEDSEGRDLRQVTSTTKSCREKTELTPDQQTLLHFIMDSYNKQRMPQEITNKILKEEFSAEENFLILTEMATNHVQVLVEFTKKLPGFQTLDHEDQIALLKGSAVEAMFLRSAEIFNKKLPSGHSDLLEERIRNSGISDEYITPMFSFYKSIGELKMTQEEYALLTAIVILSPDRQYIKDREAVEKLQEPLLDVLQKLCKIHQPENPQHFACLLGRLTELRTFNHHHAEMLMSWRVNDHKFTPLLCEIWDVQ

Chain of Peroxisome proliferator-activated receptor delta (Homo sapiens) (Q03181 whole entry, looked up): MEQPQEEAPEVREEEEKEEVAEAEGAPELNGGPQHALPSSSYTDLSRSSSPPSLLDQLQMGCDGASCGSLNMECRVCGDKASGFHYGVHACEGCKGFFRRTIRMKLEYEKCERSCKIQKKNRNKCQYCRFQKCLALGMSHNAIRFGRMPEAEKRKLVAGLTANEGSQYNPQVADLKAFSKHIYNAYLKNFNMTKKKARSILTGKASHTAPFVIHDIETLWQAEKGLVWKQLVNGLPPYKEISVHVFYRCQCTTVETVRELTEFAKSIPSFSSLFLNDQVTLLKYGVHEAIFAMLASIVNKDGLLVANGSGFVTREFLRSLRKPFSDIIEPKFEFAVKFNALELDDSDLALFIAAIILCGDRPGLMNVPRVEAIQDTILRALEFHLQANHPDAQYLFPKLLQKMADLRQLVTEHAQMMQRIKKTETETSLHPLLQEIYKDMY
Chain of Vitamin D3 receptor (Homo sapiens) (P11473 whole entry, looked up): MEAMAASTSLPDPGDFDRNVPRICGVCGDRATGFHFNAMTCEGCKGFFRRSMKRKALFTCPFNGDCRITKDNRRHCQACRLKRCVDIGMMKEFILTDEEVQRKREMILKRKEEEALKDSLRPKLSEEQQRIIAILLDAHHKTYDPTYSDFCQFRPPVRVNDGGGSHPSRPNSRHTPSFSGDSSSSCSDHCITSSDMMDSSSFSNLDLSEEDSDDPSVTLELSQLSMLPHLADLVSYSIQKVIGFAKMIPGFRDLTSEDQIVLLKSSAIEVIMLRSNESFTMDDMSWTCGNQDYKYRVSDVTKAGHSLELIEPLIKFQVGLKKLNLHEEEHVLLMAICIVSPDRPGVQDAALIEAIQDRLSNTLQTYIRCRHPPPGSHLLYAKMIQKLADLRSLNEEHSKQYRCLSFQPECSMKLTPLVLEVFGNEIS
Chain of Aryl hydrocarbon receptor (Homo sapiens) (P35869 whole entry, looked up): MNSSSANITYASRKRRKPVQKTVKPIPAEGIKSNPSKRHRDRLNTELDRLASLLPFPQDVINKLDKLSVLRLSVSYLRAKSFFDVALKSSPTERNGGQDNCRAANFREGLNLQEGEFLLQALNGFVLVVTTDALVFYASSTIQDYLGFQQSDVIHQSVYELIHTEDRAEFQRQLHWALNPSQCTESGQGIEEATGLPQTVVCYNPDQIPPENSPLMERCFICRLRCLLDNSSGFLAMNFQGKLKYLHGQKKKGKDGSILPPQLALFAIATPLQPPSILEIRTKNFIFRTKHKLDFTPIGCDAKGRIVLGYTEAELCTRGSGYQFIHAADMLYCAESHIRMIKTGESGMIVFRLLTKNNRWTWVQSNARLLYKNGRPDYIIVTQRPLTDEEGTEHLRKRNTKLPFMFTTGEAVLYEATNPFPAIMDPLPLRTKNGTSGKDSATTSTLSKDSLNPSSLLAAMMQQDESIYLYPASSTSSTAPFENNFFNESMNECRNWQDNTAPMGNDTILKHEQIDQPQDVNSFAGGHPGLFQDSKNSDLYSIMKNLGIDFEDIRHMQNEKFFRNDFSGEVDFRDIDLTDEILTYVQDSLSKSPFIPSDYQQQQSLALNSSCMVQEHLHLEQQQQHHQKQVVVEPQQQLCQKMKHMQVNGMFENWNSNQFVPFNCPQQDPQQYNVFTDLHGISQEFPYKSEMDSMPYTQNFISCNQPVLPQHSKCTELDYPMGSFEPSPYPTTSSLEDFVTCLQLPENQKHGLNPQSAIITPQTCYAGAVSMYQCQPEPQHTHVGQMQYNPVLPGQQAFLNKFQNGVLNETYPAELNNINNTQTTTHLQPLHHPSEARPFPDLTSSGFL
Chain of Peroxisome proliferator-activated receptor gamma (Homo sapiens) (P37231 whole entry, looked up): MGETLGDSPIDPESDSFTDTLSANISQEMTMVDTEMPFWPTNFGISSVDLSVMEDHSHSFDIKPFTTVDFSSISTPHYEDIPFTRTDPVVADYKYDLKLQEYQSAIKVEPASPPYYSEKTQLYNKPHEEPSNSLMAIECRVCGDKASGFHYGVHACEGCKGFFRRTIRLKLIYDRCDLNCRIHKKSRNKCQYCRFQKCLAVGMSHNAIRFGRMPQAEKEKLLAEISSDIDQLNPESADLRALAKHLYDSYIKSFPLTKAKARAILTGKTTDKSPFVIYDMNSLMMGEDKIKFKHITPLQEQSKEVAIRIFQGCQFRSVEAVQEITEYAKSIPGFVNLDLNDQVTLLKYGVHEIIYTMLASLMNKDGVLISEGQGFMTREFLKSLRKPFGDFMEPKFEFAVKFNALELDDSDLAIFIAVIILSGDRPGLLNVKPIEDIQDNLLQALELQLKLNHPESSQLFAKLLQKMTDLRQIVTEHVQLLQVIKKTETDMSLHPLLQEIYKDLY

Regarding `O=S1OCC2C(CO1)C1(Cl)C(Cl)=C(Cl)C2(Cl)C1(Cl)Cl` (stereo unspecified), the Potency in assay [1] is 48.6 µM (active); in assay [5], 55 µM (active) and 24.5 µM (active); in [6], 54.4 µM (active); in assay [7] it was 24.5 µM (active); in assay [8], 24.5 µM (active); in [9], 54.9 µM (active). The Potency in [10] is 38.9 µM (active). Besides, the Potency result in assay [2], in assay [3], in [4] and in assay [11] was “inactive” each time.
For `NC(=O)C(Cl)Cl`, the Potency result in [1], in assay [2], in [3], in assay [12], in [5] and in assay [13] was “inactive” each time. Besides, the Potency entry in assay [6], in [14], in assay [8], in assay [15], in assay [9] and in assay [10] was “inactive” throughout. Also, the Potency result in [16] is “inactive”.
In the case of `Cc1cc2c3c(c1)C(c1ccccc1)=N[C@@H](NC(=O)c1ccncc1)C(=O)N3CC2`, the Potency entry in assay [1], in [2], in [3], in assay [5], in assay [13] and in [6] was “inactive” each time. The Potency entry in assay [14], in [8], in assay [15], in assay [9], in [17] and in [18] was “inactive” in each case. The Potency entry in assay [10], in assay [16] and in assay [11] was “inactive” in each case.
Consider `CN=C=O`, for which the Potency result in assay [1], in assay [2], in assay [3], in assay [5], in assay [13] and in assay [6] was “inactive” throughout. Moreover, the Potency entry in [8], in [15], in [9], in assay [17], in assay [10] and in assay [16] was “inactive” in each case.
For `CC1(C)C(C=C(Cl)Cl)C1C(=O)OC(C#N)c1ccc(F)c(Oc2ccccc2)c1` (stereo unspecified), the Potency result in assay [1], in [2], in assay [3], in assay [12], in assay [5] and in assay [13] was “inactive” throughout. Also, the Potency result in assay [6], in assay [7], in [8], in assay [9], in [17] and in [16] was “inactive” each time. In addition, in [11], the Potency result was “inactive”.
Turning to `CC(=O)[O-].CC(=O)[O-].O.O.O.[Pb+2]`, the Potency entry in assay [1], in assay [2], in assay [3], in assay [5], in assay [6] and in assay [7] was “inactive” throughout. The Potency entry in [8], in assay [10] and in assay [16] was “inactive” in each case. In assay [13], the Potency was 2.73 µM (active).
`BrCCCBr`: the Potency result in assay [1], in assay [2], in [3], in assay [5], in assay [13] and in [6] was “inactive” each time. Besides, the Potency result in [7], in assay [14], in assay [8], in assay [9], in [17] and in assay [10] was “inactive” in each case. Besides, the Potency result in assay [16] and in assay [19] was “inactive” each time.
Consider `CCOP(=O)(OCC)Oc1cc(C)nc(C(C)C)n1`, for which the Potency result in assay [1], in assay [2], in [3], in assay [5], in [6] and in assay [7] was “inactive” throughout. Besides, the Potency result in [8], in assay [15], in [9], in assay [17], in assay [18] and in [10] was “inactive” throughout. In addition, the Potency entry in assay [20] and in assay [16] was “inactive” in each case.
As to `CCOP(=S)(OCC)SC(CCl)N1C(=O)c2ccccc2C1=O` (stereo unspecified), the Potency entry in [1], in assay [2], in [3], in assay [5], in assay [7] and in [8] was “inactive” throughout. For the same compound, in assay [11], the Potency entry was “inactive”. The Potency in [13] was 9.69 µM (active).
Take `N#Cc1ccc(N(CC(N)=O)CC(F)(F)F)cc1C(F)(F)F`: the Potency entry in assay [1], in assay [2], in [3], in assay [5], in assay [13] and in assay [6] was “inactive” in each case. The Potency entry in assay [14], in assay [8], in assay [9], in assay [17], in assay [18] and in assay [10] was “inactive” in each case. For the same compound, the Potency entry in assay [16], in assay [11] and in assay [19] was “inactive” each time. For the same compound, in assay [4], the Potency was 0.692 µM (active).
